Screening results (PubChem BioAssay)
MITF TRPM1 inh – reduces MITF-dependent TRPM1 promoter luciferase signal; hit rate 0.83% among 330,000; SK-MEL-5 TRPM1 promoter luciferase, 24 h; AID 488899; inhibition, % at 12.5 µM;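 active = mean inhibition across replicates of 60% or more, whatever share of single replicates reaches that level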
Gli-Sufu antag – blocks Gli-Sufu signaling in a luciferase reporter; Sufu-KO-LIGHT fibroblasts, Gli luciferase reporter luminescence; inhibition, % at 5 µM; hit rate 0.74% among 340,000; AID 588413;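 active = inhibition above about 55%, limit read from the data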;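 note: 0% = DMSO-treated cells and 100% = wells with medium but no cells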
Jurkat NFkB inh – lowers PMA/ionomycin-induced NF-kB signal in Jurkat cells. PMA/ionomycin-induced NF-kB luciferase reporter, luminescence. inhibition, % at 4 µM. hit rate 0.53% among 330,000. AID 435003; in the data active = inhibition above about 50%
697 NFkB inh – lowers PMA/ionomycin-induced NF-kB signal in 697 B cells. 697 B-cell NF-kB luciferase reporter, 16 h. inhibition, % at 4 µM. hit rate 0.33% among 330,000; in the data active = inhibition above about 35%
Shn3 inh set2 – reduces Shn3 3'UTR luciferase signal in osteoblasts; Clone20 osteoblast Shn3 3'UTR firefly luciferase, 24 h; inhibition, % at 12.5 µM; hit rate 0.52% among 360,000;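 active = mean inhibition of at least 75% with every replicate also reaching 75%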;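 note: 0% = median of neutral control wells and 100% = pilot-screen positive control compound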
LMP1 NFkB inh – Epstein-Barr LMP1 NF-kappaB reporter inhibition; inhibition, % at 12.5 µM; LMP1-induced NF-kappaB luciferase reporter cells, luminescence; hit rate 0.69% among 350,000; AID 504558; in the data active = inhibition above about 41%;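 note: 0% = neutral control wells and 100% = reference inhibitor control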
697 NFkB conf – lowers PMA/ionomycin-induced NF-kB signal in 697 B cells; shares compounds with 697 NFkB inh; 697 B-cell NF-kB luciferase, 16 h; inhibition, % at 4 µM; hit rate 35% among 2,000; AID 449746; in the data active = inhibition mostly above about 28%, no sharp cut-off; inactive = mostly below about 22%
* = called active by the depositor. This is a sample that favours compounds with a hit; in the whole collection about 2.3% have one here.

`CN(C)C(CNc1ccc([N+](=O)[O-])cc1C#N)c1ccccc1` (stereo not drawn) gave MITF TRPM1 inh -22.6, Gli-Sufu antag -1.2, Jurkat NFkB inh -2.8, 697 NFkB inh 0.2, Shn3 inh set2 -4.0 and LMP1 NFkB inh -11.2.
For Cc1cccc(/C(N)=N/OC(=O)c2ccc(F)cc2)c1 the results were MITF TRPM1 inh -41.5, Gli-Sufu antag -95.5, Jurkat NFkB inh -125.2, 697 NFkB inh -250.6, Shn3 inh set2 -64.1, LMP1 NFkB inh -26.8 and 697 NFkB conf -142.9.
Screening CCOc1ccc(C(C)=O)cc1Cn1nc(C(=O)O)c2ccccc2c1=O returned MITF TRPM1 inh -2.1, Gli-Sufu antag 0.0, Jurkat NFkB inh 4.4, 697 NFkB inh 35.1*, Shn3 inh set2 9.8, LMP1 NFkB inh -11.3 and 697 NFkB conf 6.6.
`COc1ccc(-c2csc(NC(=O)c3ccccc3F)n2)cc1` gave MITF TRPM1 inh -4.9, Gli-Sufu antag -6.2, Jurkat NFkB inh 1.0, 697 NFkB inh -2.0, Shn3 inh set2 -9.1 and LMP1 NFkB inh -9.5.
For Cc1ccc(-c2cc(NC(=O)CCl)n(-c3ccccc3)n2)cc1 the results were MITF TRPM1 inh -12.2, Gli-Sufu antag -2.7, Jurkat NFkB inh 13.3, 697 NFkB inh 15.7 and LMP1 NFkB inh -9.7.
`Cc1cc(Cl)c2ccc(Cl)cc2n1` gave MITF TRPM1 inh 3.6, Gli-Sufu antag 47.5, Jurkat NFkB inh 18.3, 697 NFkB inh 6.9, Shn3 inh set2 -3.9 and LMP1 NFkB inh 4.2.
CC1(C(=O)Nc2cnc3ccccc3c2)CCN1CCc1ccccc1 (stereo not drawn) was read as Shn3 inh set2 16.2.
Screening O=[N+]([O-])c1ccc(CS(=O)c2ccccc2)cc1 (stereo not drawn) returned MITF TRPM1 inh -7.0, Gli-Sufu antag -8.8, Shn3 inh set2 2.2 and LMP1 NFkB inh 7.6.
Cc1cccc(CNC(=O)C2CCCN(c3nn4c(=O)cc(C)nc4s3)C2)c1 (stereo not drawn) was read as Gli-Sufu antag 1.7, Jurkat NFkB inh 0.7, 697 NFkB inh -15.9, Shn3 inh set2 2.5 and LMP1 NFkB inh -2.6.
For CN1CCN(C(=O)c2ccc(-c3cccs3)s2)CC1 the results were MITF TRPM1 inh -94.3, Gli-Sufu antag -47.2, Jurkat NFkB inh -75.6, 697 NFkB inh -79.2, Shn3 inh set2 -72.8 and LMP1 NFkB inh 1.0.
Screening CCn1c(=O)cc(SCC(=O)N2CCCCC2)c2ccccc21 returned MITF TRPM1 inh 2.6, Gli-Sufu antag 31.6, Jurkat NFkB inh 23.6, 697 NFkB inh 58.4*, Shn3 inh set2 1.7, LMP1 NFkB inh 26.5 and 697 NFkB conf 42.5*.
CC(=O)Nc1ccc(NC(=O)C(NC(=O)c2ccc(Cl)cc2)C(C)C)cc1 (stereo not drawn) was read as Shn3 inh set2 13.4 and LMP1 NFkB inh -3.4.
`CN1C(=O)CSc2ccc(NC(=O)N3CCN(c4ccccc4)CC3)cc21` gave MITF TRPM1 inh 4.2, Gli-Sufu antag 19.3, Jurkat NFkB inh -10.8, 697 NFkB inh 35.9*, Shn3 inh set2 -1.4, LMP1 NFkB inh 7.8 and 697 NFkB conf 30.8*.
Screening COC(=O)c1c(NC(=O)c2ccco2)sc2c1CCN(C(C)=O)C2 returned MITF TRPM1 inh -14.5, Gli-Sufu antag -7.2, Jurkat NFkB inh -6.6, 697 NFkB inh 38.3*, Shn3 inh set2 -14.1, LMP1 NFkB inh -1.0 and 697 NFkB conf 9.4.
Screening O=C(O)CC(NC(=O)Cc1ccccc1)c1ccccc1 (stereo not drawn) returned MITF TRPM1 inh -3.3, Gli-Sufu antag -2.3, Jurkat NFkB inh 5.3, 697 NFkB inh 3.5, Shn3 inh set2 8.3 and LMP1 NFkB inh -2.7.
COc1cc(-c2[nH]nc3c2C(c2ccco2)C(C#N)=C(N)O3)cc(OC)c1OC (stereo not drawn) was read as MITF TRPM1 inh -1.7, Gli-Sufu antag 4.1, Jurkat NFkB inh 17.3, 697 NFkB inh 56.9*, Shn3 inh set2 -16.6, LMP1 NFkB inh -8.0 and 697 NFkB conf 37.1*.
Screening CC(C)(CNC(=O)C1CCCN1C(=O)c1cccs1)N1CCOCC1 (stereo not drawn) returned MITF TRPM1 inh 4.9, Gli-Sufu antag -0.4, Jurkat NFkB inh -1.2, 697 NFkB inh 56.8*, Shn3 inh set2 -8.5, LMP1 NFkB inh -4.5 and 697 NFkB conf -6.6.
For Cc1ccc(S(=O)(=O)N2C[C@@H]3[C@H]4CC[C@H](C4)[C@@H]3[C@@H](C)[C@@H]2c2cn(Cc3ccccc3)c3ncccc23)cc1 the results were MITF TRPM1 inh 2.5, Gli-Sufu antag -8.9, 697 NFkB inh 1.4, Shn3 inh set2 19.5 and LMP1 NFkB inh -1.1.
Screening COc1ccc(CC(=O)Nc2cccc(-c3ccc4nnc(C)n4n3)c2)cc1 returned MITF TRPM1 inh -9.5, Gli-Sufu antag 14.3, Jurkat NFkB inh 19.6, 697 NFkB inh 35.0, LMP1 NFkB inh 4.6 and 697 NFkB conf 28.5*.
`CCN(CC)S(=O)(=O)c1cccc(NC(=O)c2ccc(Sc3nncn3C)c([N+](=O)[O-])c2)c1` gave MITF TRPM1 inh 2.0, Gli-Sufu antag -0.2, Jurkat NFkB inh 9.2, 697 NFkB inh 37.2*, LMP1 NFkB inh 4.0 and 697 NFkB conf 11.9.
Cc1ccc(S(=O)(=O)c2cc3c(=O)n4ccccc4nc3n(Cc3ccco3)c2=N)cc1C was read as Gli-Sufu antag -8.8, Jurkat NFkB inh 21.5, 697 NFkB inh 40.5* and 697 NFkB conf 0.0.
Screening O=C(Cc1cn2ccsc2n1)Nc1nc2c(s1)CCCC2 returned MITF TRPM1 inh -3.5, Gli-Sufu antag 8.9, Jurkat NFkB inh -6.8, 697 NFkB inh -1.1, Shn3 inh set2 -19.8 and LMP1 NFkB inh 3.2.
`CCOC(=O)c1c(C)[nH]c(C)c1S(=O)(=O)NCC1CCN(Cc2ccccc2F)CC1` gave MITF TRPM1 inh 5.9, Gli-Sufu antag 18.2, Jurkat NFkB inh -0.8, 697 NFkB inh -5.8, Shn3 inh set2 -16.7 and LMP1 NFkB inh 4.5.
`COc1ccc(C(=O)N/N=C/c2cc(Br)ccc2O)cc1OC` gave MITF TRPM1 inh 65.6*, Gli-Sufu antag 19.3, Jurkat NFkB inh 33.1, 697 NFkB inh 37.0*, Shn3 inh set2 91.4*, LMP1 NFkB inh 11.3 and 697 NFkB conf 14.6.
For O=C(c1cnn2c(C(F)(F)F)cc(-c3ccccc3)nc12)N1CCCCC1c1cccnc1 (stereo not drawn) the results were MITF TRPM1 inh 22.2, Gli-Sufu antag 9.9, Jurkat NFkB inh 9.0, 697 NFkB inh 16.9, Shn3 inh set2 -2.0 and LMP1 NFkB inh 1.1.
Screening FC(F)(F)c1cc(CCN2CCNC[C@H]2Cc2cccc3ccccc23)cc(C(F)(F)F)c1 returned MITF TRPM1 inh 10.3, Gli-Sufu antag -3.9, Jurkat NFkB inh 19.6, 697 NFkB inh 36.0*, Shn3 inh set2 37.5, LMP1 NFkB inh 1.8 and 697 NFkB conf 13.2.
